# GRIN3A LBD mod – modulators (binders) of human NR3A ligand-binding domain; NR3A LBD differential scanning fluorimetry, Tm shift; 0% = protein alone, 100% = glycine-bound protein; Tm shift relative to glycine control, % at 25 µM; actives 2.5% (n = 340,000); AID 1259313;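 active = melting temperature shift of at least 10% of the positive control shift, at one fixed dose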
# AI-2 QS mod – modulators of Vibrio harveyi AI-2 quorum sensing system. Vibrio harveyi JMH597 AI-2 luminescence/OD600 ratio, 9 h; active compounds read low; strain lacks LuxN and CqsS sensors; 0 = neutral-control median. activity change, % at 7.5 µM. actives 0.4% (n = 300,000). AID 2094; in the data active = activity change below about -75%, passing the limit was not always enough;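 also: luminescence divided by OD600 gain over 9 h not by final OD600 alone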
# Mot1-301 SUMO – inhibitors of SUMOylation pathway: yeast Mot1-301 growth rescue; S. cerevisiae Mot1-301 growth rescue, ATP luminescence, 38.5C; percent above DMSO median, 100 means doubled; growth rescue, % at 18.8 µM; actives 1% (n = 320,000); AID 2716;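 active = every valid replicate shows activation above 250% relative to neutral control wells; inactive = the rest, any valid replicate at or below 250%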
# NTR1 ag – activates human neurotensin receptor 1 | P30989 | NTR1-U2OS beta-arrestin-GFP spot imaging, agonist mode | activation, % at 20 µM | actives 0.17% (n = 330,000);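 active = activation at or above 40% of the spot to cytoplasm intensity ratio, with at least 20 cells analyzed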
# Target sequence (P30989 whole entry, looked up): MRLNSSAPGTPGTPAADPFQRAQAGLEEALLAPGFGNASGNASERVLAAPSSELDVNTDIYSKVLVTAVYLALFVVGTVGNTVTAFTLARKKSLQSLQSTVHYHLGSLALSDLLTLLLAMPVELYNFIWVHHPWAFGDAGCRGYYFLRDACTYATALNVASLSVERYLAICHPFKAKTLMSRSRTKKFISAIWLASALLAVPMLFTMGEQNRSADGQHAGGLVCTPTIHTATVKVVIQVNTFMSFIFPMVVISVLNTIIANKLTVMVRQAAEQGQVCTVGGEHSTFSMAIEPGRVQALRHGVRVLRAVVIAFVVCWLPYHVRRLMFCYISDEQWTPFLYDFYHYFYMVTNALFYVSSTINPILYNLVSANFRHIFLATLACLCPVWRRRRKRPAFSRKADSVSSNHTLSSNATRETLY
# AHR act – activators of human aryl hydrocarbon receptor | AHR-responsive luciferase reporter cells, luminescence | activation, % at 5 µM | actives 2.5% (n = 320,000) | AID 2796; in the data active = activation above about 47%
# Cardio protect – myocardial damage modulation in H9c2 cells; actives 0.63% (n = 360,000); protection from H2O2 cell death, % at 20 µM; AID 588492; H9c2 cardiomyocytes, H2O2 injury protection, ATPLite, 2 h;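 active = compounds giving at least 50% protection of heart cells from peroxide-induced death in the single-dose screen, raw or plate-pattern-corrected value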
# A number is an active result; 0 = inactive; - = no result shown. An excerpt weighted towards active compounds, which were near 6.2% of everything screened.
SMILES,GRIN3A LBD mod,AI-2 QS mod,Mot1-301 SUMO,NTR1 ag,AHR act,Cardio protect
O=C(Nc1ccc(F)cc1)c1ccc(=O)[nH]n1,0,0,0,0,0,0
O=c1c2cc(Cl)ccc2[nH]c(=S)n1Cc1cccs1,18.6,0,0,0,0,0
COc1ccccc1/C=C/C(=O)Nc1cccc(S(=O)(=O)N2CCOCC2)c1,0,-,-,0,0,0
CCN(C(=O)CSc1nnc(-c2ccc3c(c2)OCO3)o1)C1CCS(=O)(=O)C1 (stereo not drawn),0,-,0,0,0,0
Cc1cccc(-c2nc(NCCCN3CCOCC3)c3ccccc3n2)c1,0,0,0,0,52,0
CC(C)(C)C(=O)N1CCN(C(=O)c2ccco2)CC1,0,0,0,0,0,0
COc1ccc(-c2csc(NC(=O)c3ccc(N4C(=O)CCC4=O)cc3)n2)cc1,0,0,0,0,0,0
C=CCn1c(C)nc2ccccc2c1=O,0,0,-,0,0,0
Cc1cc2cc(C)c3nnc(SCC(=O)NCc4ccc5c(c4)OCO5)n3c2cc1C,0,0,0,0,0,0
COC(=O)Cc1ccc(NC(=S)Nc2ccccn2)cc1,0,0,0,0,0,0
NNC(=O)c1ccc(COc2cccc3ccccc23)o1,0,0,0,0,68.8,0
O=C(Nc1ccccc1O)c1ccc(NS(=O)(=O)c2cccc3cccnc23)cc1,20,0,0,0,0,0
CC1CC(C)CN(C(=O)/C=C/c2ccc(S(=O)(=O)N3CCOCC3)cc2)C1 (stereo not drawn),0,-,0,0,0,0
Cc1[nH]c2ccccc2c1/C=N/NC(=S)NC(C)C,0,0,0,0,0,0
C=CCNc1nc(NCCO)nc(N2CCCC2)n1,0,0,0,0,65,0
COc1ccc(OC)c(C(=O)Nc2ccc3[nH]ccc3c2)c1,0,0,0,0,50,0
CCn1c2ccccc2c2cc(NC(=O)Cc3ccc(S(=O)(=O)N4CCOCC4)s3)ccc21,0,0,0,0,51,0
NS(=O)(=O)c1ccc(Nc2nc(-c3ccc(O)cc3O)cs2)cc1,15.4,0,0,0,0,0
COc1ccc(S(=O)(=O)N2CCSC2c2ccc(N)cc2)cc1 (stereo not drawn),11,0,0,0,0,0
c1ccc(Oc2cc(-c3ccccc3)nc(-c3ccccc3)n2)cc1,0,0,0,0,0,0
Cc1ccc(C)c(C(=O)Nc2c(C(N)=O)oc3ccccc23)c1,0,0,0,0,0,0
O=C(Nc1ccc2oc(-c3ccccc3F)nc2c1)c1ccc([N+](=O)[O-])o1,0,0,0,0,-,58
Nc1ccccc1Sc1nc2ccccc2[nH]1,10.2,0,-,0,0,0
CCOc1cccc(-c2nc(C(N)=O)c3[nH]c(=O)n(-c4cccc(Cl)c4)c3n2)c1O,0,0,0,0,0,0
CCOC(=O)c1cnc(SC)nc1Oc1cccc(NC(=O)c2cccc(Cl)c2Cl)c1,0,0,0,0,0,71
SMILES,GRIN3A LBD mod,AI-2 QS mod,Mot1-301 SUMO,NTR1 ag,AHR act,Cardio protect
COc1cc(OC)cc(C(=O)Oc2ccc(/C=N/Nc3nc4ccccc4s3)cc2OC)c1,18,0,0,0,72,0
COc1cc(/C=C2\CC/C(=C\c3ccc(OCCO)c(OC)c3)C2=O)ccc1OCCO,0,0,0,0,0,81
CC(=O)N/C(=N/c1nc(C)cc(C)n1)Nc1cc(C)cc(C)c1,0,0,0,0,58.4,0
CN1OC[C@@H]2CN(Cc3ccccc3)[C@H](c3ccc(-n4ccnc4)cc3)C[C@@H]21,-,-,-,-,-,0
CCN1C(=O)C2(C(C#N)=C(N)Oc3n[nH]c(-c4ccccc4)c32)c2ccccc21 (stereo not drawn),0,0,0,0,0,0
COc1ccc(Cl)cc1Nc1ncnc2sc(C)c(S(=O)(=O)N3CCC(C)CC3)c12,10.4,0,0,0,0,0
CCCOc1ccc(N2C(=O)CC(N3CCOCC3)C2=O)cc1 (stereo not drawn),0,0,0,0,0,0
O=C(CCNC(=O)c1ccc(Cl)cc1)NCC(c1ccco1)N1CCCC1 (stereo not drawn),0,-,-,0,-,0
COc1ccc(C(CNC(=O)C(=O)Nc2ccc3c(c2)OCCO3)N2CCN(C)CC2)cc1 (stereo not drawn),0,0,0,0,0,0
O=S(=O)(Nc1ncccn1)c1ccc(F)cc1,0,0,0,0,-,0
O=C(O)C1C2OC(C(Br)C2Br)C1C(=O)O (stereo not drawn),0,-,-,-,-,0
COc1cc(CC(NC(C)=O)C(=O)NC2CCN(C(=O)Nc3ccccc3Cl)CC2)cc(OC)c1 (stereo not drawn),0,0,0,0,0,0
Nc1c(C=C2C=CC(=O)C=C2)c(=O)nc2snc(SCc3ccccc3)n12,18,0,0,0,0,0
FC(F)(F)c1nc2ccccc2c2nc3ccccc3n12,0,0,0,0,50,0
COc1cccc(NC(=O)CN(C)C(=O)c2oc3c(ccc4ccccc43)c2C)c1,17,0,0,0,0,0
CC(=O)Nc1ccc(NC(=O)c2cccc(-c3cc4ccccc4oc3=O)c2)cc1,0,0,0,0,0,0
CCOc1ccccc1C(=O)NC(C)c1ccc(-n2ccnc2)cc1 (stereo not drawn),0,0,0,0,64.7,0
CCOc1ccccc1NC(=O)CSc1nnc2ccc(-c3cccnc3)nn12,0,0,0,0,49.5,0
NS(=O)(=O)c1ccc(NC(=O)/C=C/c2cccc(Cl)c2)cc1,28,0,0,0,0,0
COc1ccc(C)cc1NC(=O)CSc1nnc2ccc(-c3ccncc3)nn12,-,0,0,0,0,0
Cc1cccc(NC(=O)CNC(=O)c2ccc(S(=O)(=O)NCc3ccco3)cc2)c1C,-,-,-,-,-,0
O=C(Nc1cccc(C(F)(F)F)c1)c1ccc(-n2cncn2)nc1,0,0,0,0,0,0
O=C(/C=C/c1ccccc1)Nn1c(-c2cccs2)nc2ccccc2c1=O,0,0,0,0,0,0
Cc1ccc(NC(=O)CCCCCN2C(=O)[C@@H]3Cc4ccccc4CN3C2=O)c(C)c1,0,0,0,0,0,0
COc1ccc(C)cc1N(CC(=O)NCCN1CCOCC1)S(=O)(=O)c1ccccc1,0,0,0,0,0,0
SMILES,GRIN3A LBD mod,AI-2 QS mod,Mot1-301 SUMO,NTR1 ag,AHR act,Cardio protect
COc1ccc(Nc2nc(-c3ccccc3O)nc3ccccc23)cc1,34,0,0,0,0,0
C=CCSc1cc(C)nc2c(-c3ccccc3)cnn12,0,0,0,0,99,0
COc1ccc(-c2cn3cccc(C)c3n2)cc1F,0,0,0,0,69.8,0
O/N=C/c1cc(Br)cc(Br)c1OCc1ccccc1,0,0,0,0,63.7,0
O=S(=O)(NC1CCCCC1)c1ccc(-c2csnn2)s1,0,0,297,0,0,0
Cc1cc2nc3n(c2cc1C)CCCN3,0,0,0,0,73,0
